Bioassay records (PubChem)
sEH inhibitor: blocks human soluble epoxide hydrolase activity; recombinant human sEH enzymatic activity assay; inhibition, % at 2 µM; P34913; 91,000 compounds, 0.34% hits; AID 707; in the data active = inhibition above about 80%
Target sequence (P34913 whole entry, looked up): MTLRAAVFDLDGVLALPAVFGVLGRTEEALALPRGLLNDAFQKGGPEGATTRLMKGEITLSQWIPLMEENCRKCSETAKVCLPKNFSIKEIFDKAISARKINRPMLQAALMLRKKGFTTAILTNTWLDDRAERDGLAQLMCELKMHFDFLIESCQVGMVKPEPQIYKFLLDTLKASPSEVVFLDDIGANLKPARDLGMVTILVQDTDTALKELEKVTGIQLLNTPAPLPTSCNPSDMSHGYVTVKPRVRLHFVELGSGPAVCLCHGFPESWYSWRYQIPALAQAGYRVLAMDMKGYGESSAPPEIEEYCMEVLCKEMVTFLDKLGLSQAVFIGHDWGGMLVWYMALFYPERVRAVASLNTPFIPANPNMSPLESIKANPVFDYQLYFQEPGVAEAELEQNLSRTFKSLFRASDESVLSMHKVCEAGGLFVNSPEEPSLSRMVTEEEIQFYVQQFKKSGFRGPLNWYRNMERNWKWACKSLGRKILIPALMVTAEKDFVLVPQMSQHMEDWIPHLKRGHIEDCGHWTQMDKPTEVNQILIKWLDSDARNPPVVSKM
MRP-1 activ: activates MRP-1; H69AR cells + doxorubicin, viability rescue, CellTiter-Glo; viability increase, % at 10 µM; 140,000 compounds, 0.61% hits;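 active = viability gain under doxorubicin at or above a set limit, the compound median plus 3 SD, cut at about 4.7% in these data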;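 note: MRP-1 overexpressing cells given doxorubicin 25 µM after compound pretreatment; 18-22 h compound pretreatment then 72 h with doxorubicin before readout; 0% = doxorubicin-only wells and 100% = vehicle-treated cells without doxorubicin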
MRP resist rev: reverses drug resistance mediated by MRP | H69AR cells + 2 uM doxorubicin, CellTiter-Glo, 72 h | differential viability (reversal), % at 10 µM | 85,000 compounds, 0.04% hits;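 active = viability drop by adding the cancer drug above about 55%, with treated viability meeting a 40% cutoff, limit read from the data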;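 note: viability without doxorubicin minus viability with 2 µM doxorubicin for each compound; larger differential means the compound sensitizes cells more to doxorubicin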
sdo1 growth: restores growth of sdo1-depleted yeast; S. cerevisiae sdo1-depleted JHY4D growth rescue, OD600 30 h; active compounds read high; pdr5 snq2 efflux-pump mutant strain; z-score at 10 µM; 140,000 compounds, 0.21% hits; AID 817;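 active = z-score above 3 at both the 24 hr and the 30 hr optical density reads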;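 note: z-score against mean and SD of all compound wells on the same plate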
Measles CPE: protection of cells from measles virus; Measles virus-infected cells, CPE protection, absorbance; protection (pct of control), % at 4 µM; 140,000 compounds, 1.5% hits; in the data active = protection mostly above about 24%, no sharp cut-off; inactive = mostly below about 26%
sEH act: increases human soluble epoxide hydrolase activity. P34913. purified human sEH enzymatic activity, activator screen. activation, % at 2 µM. 91,000 compounds, 0.04% hits; in the data active = activation above about 37%
An asterisk follows results filed as active; / = not tested or not shown. Sampled rows, rich in hits. Any-hit rate of the full collection: about 2.5%.

SMILES | sEH inhibitor | MRP-1 activ | MRP resist rev | sdo1 growth | Measles CPE | sEH act
CCOc1cc(C(=O)N/N=C\c2cn(CC)nc2C)cc(OCC)c1OCC | / | -3 | / | 0.22 | 2 | /
CC1CCc2cc(F)ccc2N1C(=O)C1(C)CC1(Cl)Cl (stereo not given) | 11 | -4 | -8 | -0.57 | 30 | -13
NC(=O)c1cnn(Cc2ccc(Cl)cc2)c1N | -10 | -1 | / | 0.72 | 20 | 12
CCOC(=O)CCN(Cc1cccs1)S(=O)(=O)c1ccc(F)cc1 | -15 | -4 | / | -0.81 | 48* | 14
Cc1nc2c(ccc3nc(NC(=O)C(c4ccccc4)c4ccccc4)sc32)s1 | / | 15* | / | -1.2 | 12 | /
COCCNC(=O)C(OC(=O)CC1Sc2ccccc2NC1=O)c1ccccc1 (stereo not given) | 3 | -2 | -11 | 2.1 | 5 | 1
Nc1nc(CN2CCN(c3ccccc3)CC2)nc(N2CCCc3ccccc32)n1 | -11 | -3 | / | -0.66 | 87* | 10
CNC(=O)c1ccccc1F | 7 | -1 | -2 | 0.16 | 9 | -6
O=C(O)c1cccn1Cc1ccccc1F | 15 | -4 | / | -0.12 | 44* | -16
C=CCN=C(NC#N)SCC(=O)c1cccc(OC)c1 | -8 | -1 | -46 | -0.04 | 3 | 12
O=C(CSc1ccccc1[N+](=O)[O-])NC1CCS(=O)(=O)C1 (stereo not given) | / | -2 | / | 0.75 | 2 | /
CS(=O)(=O)Nc1ccc(C2=NN(S(C)(=O)=O)C(c3ccc4c(c3)OCO4)C2)cc1 (stereo not given) | / | -2 | / | 1.3 | 4 | /
O=C1CCC/C1=c1\s/c(=C\c2cccnc2)c(=O)n1-c1ccccc1 | / | 0 | 2 | -1.6 | 28* | /
O=C(CSC(=S)N1CCOCC1)N1N=CCC1c1ccccc1 (stereo not given) | 3 | -2 | 4 | 0.5 | 35* | -4
COc1ccc(NC(=S)NNC(=O)c2cccs2)cc1 | / | 0 | / | 1.3 | 17* | /
O=C(CCN1CCc2ccccc2C(c2ccccc2)C1)c1ccc2c(c1)OCCO2 (stereo not given) | -1 | -2 | 0 | 0.41 | 41* | 0
COc1cc(-c2cc(C(=O)Nc3c(Cl)cc(Cl)cc3Cl)c3ccccc3n2)cc(OC)c1OC | / | -2 | / | 0.76 | 8 | /
O=C(NC(=S)N1CCCc2ccccc21)c1ccccc1 | 9 | -2 | / | 0.34 | 26* | -7
CCc1nn(C)c(-c2n[nH]c(=S)n2N)c1Cl | -2 | -1 | / | 0.22 | 44* | 4
O=C(c1ccc(Cl)c(S(=O)(=O)N2CCOCC2)c1)N1CCN(Cc2ccccc2)CC1 | 12 | -3 | -43 | 0.74 | 21 | -7
CCOc1ccc(Nc2cc(C)nc(-n3nc(C)cc3C)n2)cc1 | 7 | -4 | / | -1.2 | 43* | -6
CCOc1ccccc1NC(=O)CSc1ncnc2c1oc1ccccc12 | -5 | 1 | 12 | 0.13 | 4 | 8
Cc1ccccc1OCCCC(=O)Nc1nccs1 | -10 | 0 | 1 | -0.34 | 2 | 8
CC(=O)N1CCc2cc(C(=O)CN3CCC(C)CC3)ccc21 | / | -2 | 15 | 1.1 | 35* | /
COc1cc(CC(=O)N/N=C/c2ccc([N+](=O)[O-])cc2)c([N+](=O)[O-])cc1OC | / | -1 | / | 0.35 | 11 | /
SMILES | sEH inhibitor | MRP-1 activ | MRP resist rev | sdo1 growth | Measles CPE | sEH act
Nc1ccc(Cc2nc3c(ccc4ccccc43)[nH]2)cc1 | -16 | -3 | / | -0.41 | 58* | 13
O=S1(=O)C=C(Oc2ccc3ccccc3c2)c2ccccc21 | -1 | -4 | 4 | -1.7 | 66* | 4
COc1cccc(C2CC(c3ccc(C)cc3)Nc3nc(N)nn32)c1 (stereo not given) | / | -2 | 14 | 1.9 | 40* | /
CC1CN(C(=O)COC(=O)c2cccs2)CC(C)O1 (stereo not given) | / | -1 | -10 | 0.36 | 36* | /
Cc1cccc(NC(=S)NC(NC(=O)c2ccco2)C(Cl)(Cl)Cl)c1 (stereo not given) | 1 | -1 | 12 | -0.37 | 8 | 1
Cc1sc2nc(C)n(/N=C/c3ccccc3)c(=O)c2c1C | -42 | -2 | 16 | 0.02 | 5 | 38*
CSc1nc(N)nc(SCCS(=O)(=O)c2ccc(Cl)cc2)c1C#N | 10 | -5 | -9 | -1.9 | 78* | -8
COc1cccc(Nc2nc3ccccc3nc2-n2nc(C)cc2C)c1 | -2 | 5.6* | -2 | 1.7 | 2 | 4
COc1ccc2nc(SCC(=O)N3CCN(c4ccccc4F)CC3)c(C#N)cc2c1 | -16 | / | -9 | / | / | 17
COC(=O)c1ccccc1NC(=O)/C=C/C(=O)O | / | -3 | / | 1.5 | 34 | /
